Yeast superoxide – yeast age-related superoxide inhibition as caloric restriction mimetic. S. cerevisiae aged cells, superoxide DHE fluorescence; stronger effect = lower value. superoxide response (% of plate mean), % at 10 µM. 330,000 tested, 0.18% active;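 active = superoxide response under a set limit, about three screen SD below normal, cut at about 65% in these data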;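 also: yeast aged for seven days with compound at 30 °C before DHE staining; 100% = average MFI of all compound-treated wells on the plate with controls excluded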
Platelet DG rel – modulates dense granule release in human platelets; 300,000 tested, 0.22% active; inhibition, %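 (compounds screened at 7.5 µM in platelet-rich plasma)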; human platelet-rich plasma, SFLLRN dense granule ATP release, luminescence;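 active = mean replicate score, as percent of positive control, at or above 50; inconclusive = mean below 50 but at least one replicate at or above 50; inactive = mean and every replicate below 50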
Calb FLC – affects C. albicans growth with fluconazole. growth inhibition, % (concentration not given with the values). AID 1979. 300,000 tested, 0.57% active. C. albicans CaCi-2 (fluconazole-resistant clinical isolate) + fluconazole, Alamar Blue growth, 48 h;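 active = growth inhibition above about 58% in most replicates, limit read from the data, passing the limit was not always enough; inconclusive = exactly half the replicates above a set limit; inactive = most replicates below a set limit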;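 also: all wells also contain fluconazole at 8 µg/ml as a sub-toxic cotreatment; 0% = median of DMSO wells and 100% = median of geldanamycin control wells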
SKKanGAS inh – inhibitors of SKKanGAS S. pyogenes growth in kanamycin (SK-promoter or general growth effect); BacTiter-Glo, 6 h; inhibition, % at 7.5 µM; 300,000 tested, 1.3% active; AID 1662;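 active = mean replicate score, as percent of positive control median, at least 50; inconclusive = mean below 50 but one replicate at or above 50; inactive = mean and every replicate below 50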;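 also: strain carries kanamycin resistance gene driven by streptokinase promoter and grows in 40 µg/ml kanamycin; loss of luminescence reflects streptokinase promoter inhibition or plain growth inhibition; 0% = median of DMSO wells and 100% = positive control at its reference dose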
PolyA inhibitor – yeast polyadenylation inhibition | activity score, % at 12 µM | AID 1875 | S. cerevisiae SKY197-pL101 polyadenylation reporter, beta-gal luminescence; efflux-impaired pdr1/pdr3 knockout yeast; score 100 = 6 SD above DMSO | 300,000 tested, 0.02% active;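 active = lowest replicate activity score at least 50, where 100 means six control SD above control mean; inconclusive = lowest score under 50 but half or more replicates reach 50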;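 also: yeast exposed to compound for 9 h at 30 °C; higher score means more reporter readthrough which indicates perturbed polyadenylation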
* marks the source's active call; other numbers are inactive results; u = inconclusive; x = not tested or not shown. This is a sample that favours compounds with a hit; in the whole collection about 2% have one here.

SMILES	Yeast superoxide	Platelet DG rel	Calb FLC	SKKanGAS inh	PolyA inhibitor
O=C(/C=C/c1ccccc1)NNc1ccc(Cl)cc1	92	-14	97*	0	-69
O=C(NCc1ccc(C(F)(F)F)cc1)c1ccc2c(c1)S(=O)(=O)c1ccccc1C2=O	103	-2	8	51*	22
COc1ccc(Br)cc1/C=N/NC(=O)c1ccc(COc2ccc3c(c2)CCC3)o1	105	-6	1	7	-9
CN(C)c1ccc(Nc2nc(N)c3ccccc3n2)cc1	94	80*	7	37	-12
CCOC(=O)c1c(NC(=S)NCCc2ccccc2)sc2c1CC(C(C)C)OC2 (stereo unspecified)	99	7	10	101*	-13
Oc1ccc(-c2csc(-c3c[nH]c4ccccc34)n2)c(O)c1	90	5	-30	45	-28
CCc1ccc(OCC(=O)NC(NC(=S)Nc2ccc(C)cc2C)C(Cl)(Cl)Cl)cc1 (stereo unspecified)	100	2	-14	68*	20
C/C(=N\NC(=O)c1c(Cl)c(C)nn1C)c1cccc(NC(=O)c2cccc(F)c2)c1	97	7	-5	55*	-10
O=C(NNC(=O)C1CC(=O)N(Cc2ccccc2)C1)c1ccc(Br)cc1 (stereo unspecified)	92	-4	3	-1	6
COc1ccc(NC(=O)c2c(N)no[n+]2[O-])cc1	98	11	101*	-2	4
CCC(C)Sc1ccc(-c2nc3cnccn3c2NC2CCCCC2)cc1 (stereo unspecified)	103	0	5	93*	17
O=C(COc1cccnc1[N+](=O)[O-])NCc1cccs1	104	1	5	3	6
CC(C)c1nnc(NC(=O)CCC(=O)NC2CC2)s1	101	55*	-3	0	5
COc1ccc(NC(=O)CSc2ccc3nnc(-c4cccnc4)n3n2)cc1OC	94	11	-13	25	0
COC(=O)c1ccccc1NC1=C/C(=N\S(=O)(=O)c2cccs2)c2ccccc2C1=O	116	-4	38	22	-29
O=C(Cc1ccccc1)N/N=C/c1cc(Br)cc(Cl)c1O	102	-3	114*	97*	3
FC(F)(F)c1cccc(NC(=S)Nc2ccc(Cl)c(Cl)c2)c1	116	2	-5	96*	-4
N#CC1(NC(=O)COC(=O)c2nccnc2N)CCCCC1	104	4	-4	3	-13
CC(C)CC(=O)Nc1ccc(C(=O)NNC(=S)NC(=O)C2CCCCC2)cc1	99	-4	3	93*	-8
COc1ccc(CN(C(=O)c2cc3ccccc3oc2=O)C2CCCC2)cc1	94	x	-5	15	5
CCCCc1c(C)nn(-c2nnc3c4ccccc4n(CC)c3n2)c1C	101	1	0	76*	-16
COc1cccc(-c2c(-c3cc(OC)cc(OC)c3)n(C)c3ccc(-c4cnc(N5CCOCC5)nc4)cc23)c1	113	x	x	x	x
COC(=O)C1=C(C)N(Cc2ccccc2)C(=O)/C1=C\c1ccco1	88	3	-4	-11	-10
Nc1ccc(N(CCO)CCO)cc1	111	8	43	7	7
O=c1cc(N2CCCCC2)c(-c2ccccc2)nn1Cc1ccccc1Cl	104	10	0	43	-6
SMILES	Yeast superoxide	Platelet DG rel	Calb FLC	SKKanGAS inh	PolyA inhibitor
CC(=O)C1=C(O)C(=O)N(c2ccc(Br)cc2)C1c1ccc(Br)cc1 (stereo unspecified)	95	-8	9	1	18
CCNC(=O)O/N=C1\CCCCC1c1ccc([N+](=O)[O-])cc1[N+](=O)[O-] (stereo unspecified)	123	-1	1	8	-1
O=C(Nc1nnc(-c2ccco2)o1)c1ccc(N2C(=O)CCC2=O)cc1	97	-19	-17	-3	7
Cc1cc(C)c(OCC(=O)Nc2ccccc2N2CCCCC2)c(C)c1	96	-6	0	80*	26
CCCCN1C(=S)SC(C)(C)C1/[N+]([O-])=C/c1ccc(S(=O)(=O)NC)cc1 (stereo unspecified)	109	12	-13	4	26
Cc1cc(C)c(C(=O)COC(=O)C2CC3CCCC(C2)C3=O)c(C)c1 (stereo unspecified)	124	-8	2	-10	-19
COC(=O)c1sc(NC(=S)NC(=O)c2cccc(Br)c2)nc1C	107	20	1	5	12
CCOC(=O)c1sc(Nc2nc3c(OC)cccc3s2)nc1C	110	0	78*	11	-1
CCOC(=O)c1sc(Nc2ccccc2)nc1C	95	6	0	-3	-15
C/C(=N\NC(=O)COc1ccc(C)cc1C(C)C)c1cc2ccccc2o1	114	1	7	57*	6
O=C(Cn1nc(-c2ccccc2)c2ccccc2c1=O)Nc1ccc(F)cc1	91	6	-18	6	-15
CCc1ccc(NC(=O)COC(=O)c2nc3nc(C)cc(C)n3n2)cc1	94	x	x	x	x
Cc1ccc(C(=O)Nc2nc(-c3ccccc3)c(-c3ccccc3)o2)cc1	88	12	13	113*	-29
CC(=O)Nc1ccc(N2CCCCC2)c(C(=O)Nc2cccc(C)c2)c1	99	-2	94*	17	4
CCOC(=O)c1ccc(NC(=S)NCc2ccc(F)cc2)cc1	90	-11	-2	-5	-7
CCOc1ccc(CCNC(=O)C2CCCN(S(=O)(=O)N3CC(C)CC(C)C3)C2)cc1OCC (stereo unspecified)	122	-14	-2	4	-12
Cc1ccc(C(=O)NC(=S)NNC(=O)c2ccccc2O)cc1	89	-2	-8	102*	-1
Cc1cccc(NC(=S)Nc2ccc(N3CCOCC3)cc2)c1C	106	-7	-1	2	0
CCCC(=O)NC(c1cccs1)c1cc([N+](=O)[O-])c2cccnc2c1O (stereo unspecified)	106	-8	40	86*	-13
C/C(=N\OCc1ccc(C#N)cc1)c1cc2ccccc2o1	100	-2	78*	-18	-12
COc1ccc(/C=N/OCC(=O)Nc2nc3ccccc3s2)cc1	92	14	108*	-8	20
CC1CCN(C(=O)C(C)OC(=O)CSc2ccc([N+](=O)[O-])cc2)CC1 (stereo unspecified)	107	x	x	x	x
Oc1c(Cl)cc(Cl)cc1Sc1cc(Cl)cc(Cl)c1O	92	-1	x	106*	-13
O=C(Nc1nnc(-c2cccnc2)o1)c1cccc(Cl)c1	100	6	1	79*	0
Cc1nn(-c2ccccc2)c(Cl)c1/C=N/NC(=O)c1[nH]ncc1Br	89	60*	-1	-1	-6
Cc1cccc2sc(NNC(=O)c3ccc(S(=O)(=O)N4CCCC(C)C4)cc3)nc12 (stereo unspecified)	139	0	-1	91*	-7
CCCC1=NN2C(=N)/C(=C\c3cc(C)n(-c4cc(C)cc(C)c4)c3C)C(=O)N=C2S1	81	11	12	72*	-3
COc1ccccc1/C=C/c1ccc2cccc(O)c2n1	102	1	-8	97*	-5
CC(C)Sc1nc2ccccc2n2cnnc12	108	-11	0	-8	-4
